In all, about 330,000 compounds went through this assay and about 1,100 (0.33%) were called active. No stated cut-off is given here; in the data, active means inhibition above about 35%; inactive means the rest. The full list was thinned out, with actives kept by preference.
Experiment: lowers stimulated NF-kB luciferase signal in 697 B cells – cell-based, luminescence, uHTS, B-cell NF-kB inhibitor project, primary screen (AID 435022)
Settings: 697 B-cell NF-kB luciferase reporter, PMA/ionomycin, 16 h; at 4 µM; stronger effect = higher value

inhibition, inactive:
CN(CC(=O)NCc1ccncc1)S(=O)(=O)c1ccc(Br)cc1 12.7%
O=C(O)c1n[nH]nc1-c1ccccc1 14.7%
CC(=O)Nc1ccc(C(=O)CSc2nnc(Cc3ccccc3)o2)cc1 8.22%
CC(C)(C)c1cnnn1-c1ccc([N+](=O)[O-])cc1 12.8%
c1ccc(Cc2cc[n+](Cc3ccccc3)cc2)cc1 -7.68%
Cc1nc(Cl)c(C#N)c2c1CCCC2 22.3%
COc1ccc(CNC(=O)C2CCCC2)cc1 9.55%
COC(=O)/C(C#N)=C/c1occc1C 5.66%
C=CC1=C(C(=O)O)N2C(=O)[C@@H](NC(=O)/C(=N/OCC(=O)O)c3csc(N)n3)[C@H]2SC1 21.7%
CCCC(C)NC(=O)C1CCN(C(=O)C2CC(=O)N(c3ccc(C)cc3)C2)CC1 (stereo unspecified) 10.2%
Cc1ccc(O)c(NC(=S)NC(=O)COc2ccc(Br)cc2)c1 -17.9%
O=C(CSC1=NS(=O)(=O)c2cc(F)ccc2N1)Nc1ccccc1F 1.35%
N=c1n(CCc2ccccc2)c2ccccc2n1Cc1ccccc1F -56.4%
CN(C)C(=O)CCc1ccc2c3c([nH]c2c1)[C@]1(CCC2CCCC2)[C@@H](C(=O)N2CCOCC2)C[C@H](CC(=O)NCc2ccco2)C(=O)N1CC3 13.5%
CCOC(=O)c1c(C)n(C)c2ccc(OC)c(NS(=O)(=O)CC)c12 -4.31%
Cn1c(=O)c2c(nc(N3CCCCCC3)n2CC(O)COc2ccc(Cl)cc2)n(C)c1=O (stereo unspecified) -3.4%
CC(C)(C)C(=O)NCCCNc1ccc([N+](=O)[O-])cc1 14.1%
CCOc1ccc(/C=C2\SC(=S)N(NC(=O)c3ccncc3)C2=O)cc1OC -7.88%
O=C(CSc1nc(-c2ccccc2)cs1)Nc1cccc([N+](=O)[O-])c1 1.61%
NCCCC[C@@H]1NC(=O)[C@H](CCC(=O)O)NC(=O)c2cc([N+](=O)[O-])cc(I)c2NCC[C@@H](C(N)=O)NC1=O 18.3%
Cc1n[nH]c(C)c1S(=O)(=O)N1CCCC(C(=O)Nc2ccc(Br)cc2)C1 (stereo unspecified) -12.3%
COc1ccccc1OCc1nnc(SCC(N)=O)n1-c1ccccc1 -18.9%
CC(Sc1nc2c([nH]c3ccccc32)c(=O)n1C)c1ccccc1 (stereo unspecified) -2.36%
NC(=O)C1CCN(C(=O)CC2C(=O)NCCN2Cc2cccc(Oc3ccccc3)c2)CC1 (stereo unspecified) -2.05%
COC(=O)c1c(NC(=O)COC(=O)[C@@H](NS(=O)(=O)c2ccccc2)C(C)C)sc2c1CCC2 10.3%
CC1(C)Cc2c(cnn2-c2cccc(F)c2)C(NC(=O)c2cc[n+]([O-])cc2)C1 (stereo unspecified) -12.6%
O=C(c1ccco1)N1CCN(CC(=O)N(C2CCCCC2)C2CCS(=O)(=O)C2)CC1 (stereo unspecified) -18.1%
O=c1cc(-c2ccccc2)nc(N2CCCCC2)[nH]1 11.5%
CC1CCN(C(NC(=O)c2ccco2)C(=O)c2ccccc2)CC1 (stereo unspecified) -1.98%
Cc1cc(C(=O)O)c(S(C)(=O)=O)s1 4.07%
COc1ccccc1NC(=O)C1=C(C)Nc2nnnn2C1c1cccc(Br)c1 (stereo unspecified) -22.3%
Cc1ccc(-n2ncc3c2CCCC3NC(=O)c2cnccn2)cc1C (stereo unspecified) -27.6%
COc1ccc(C(=O)NC2CCCc3c2cnn3-c2cccc(C)c2C)c(OC)n1 (stereo unspecified) -399%
COc1ccc2cc(CCl)c(Cl)nc2c1 -1.58%
CN(Cc1nc(-c2cnccn2)no1)Cc1n[nH]c2c1CCCCC2 2.89%
O=C(CSc1nc(Nc2ccccc2)nc(N2CCOCC2)n1)Nc1cc(Cl)ccc1O -4.18%
COc1ccc(CNC(=O)c2ccc(Br)s2)cc1OC -2.07%
COc1ccc(CNC(=O)C[C@H]2C[C@H](C(=O)N3CCOCC3)[C@@]3(C)c4[nH]c5cc(CCC(=O)N(C)C)ccc5c4CCN3C2=O)cc1OC 11.5%
CCOC(=O)N1CCN(S(=O)(=O)c2ccc(-n3cnnn3)cc2)CC1 -11.9%
C=CCN1C(=NC(=O)COc2ccccc2)SC2CS(=O)(=O)CC21 (stereo unspecified) -20.6%
O=Cc1c(NCCCN2CCCC2=O)c2ccccc2[nH]c1=O 4.36%
COc1ccc(S(=O)(=O)N2CCN(C(=O)c3cccs3)CC2)cc1OC 10.3%
CCOc1ccccc1C1CC(c2ccc(Cl)cc2)Nc2nc(N)nn21 (stereo unspecified) -1.91%
O=C(CS(=O)(=O)Cc1ccccc1)Nc1cccnc1 -24.8%
O=C(Cn1cnc2ccccc2c1=O)NNC(=O)c1ccccc1F 1.67%
CCN(CCCNC(=O)CSc1cc(=O)n(C)c2cc(Cl)ccc12)Cc1ccccc1 2.99%
CCOC(=O)C1CCN(C(=O)C2(NC(=O)Nc3cccc(F)c3)CCCCC2)CC1 14%

inhibition, active:
C[C@@H]1C[C@@H]2O[C@H]2/C=C\C=C\C(=O)Cc2c(Cl)c(O)cc(O)c2C(=O)O1 83.8%
CC[n+]1cc(C)ccc1/C=C/c1ccc(N(C)C)cc1 42.6%
CCOC(=O)c1cc2c(=O)n3ccccc3nc2n(CC(C)C)c1=NC(=O)c1c(-c2c(F)cccc2Cl)noc1C 36.5%
COc1cc(N=Cc2c(O)[nH]c3ccccc23)cc(OC)c1OC 45.5%
CCOc1cc(C(=O)N2CCc3cc(OC)c(OC)cc3C2)ccc1OC(F)F 39.7%
CCn1c(O)c(N=NC2=NC(=O)CS2)c2cc(C)ccc21 44.4%
C/C=C(/C)C(=O)OC1Cc2c(ccc3ccc(=O)oc23)OC1(C)C (stereo unspecified) 47.2%
Cc1ccc(NC(=O)c2cc([N+](=O)[O-])ccc2Cl)c(O)c1 38.8%
COC(=O)C1=C(C(=O)c2ccc(C)cc2)C(c2ccccc2)n2nnnc2N1 (stereo unspecified) 36.7%
